Source: PubChem BioAssay (several laboratories)
UHRF1 MBD2 ctr = UHRF1 methylated DNA binding inhibitors, primary screen, counter-screen for MBD2 inhibitor project, biochemical, TR-FRET, human UHRF1, single concentration; inhibition, % at 4.4 µM; UHRF1 binding to methylated oligo; 370,000 compounds, 0.75% hits; AID 687016, 2013; in the data active means inhibition above about 21%;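 further: UHRF1 SRA domain binding a hemimethylated CpG hairpin DNA probe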
MBD2 DNA inh = inhibitors of MBD2 binding to methylated DNA, primary screen, biochemical, TR-FRET, DNA-binding domain, human. MBD2 binding to methylated oligonucleotide. inhibition, % at 4.4 µM. 370,000 compounds, 0.31% hits. AID 686964, 2013; in the data active means inhibition above about 13%
Target sequence (Q9UBB5 whole entry, looked up, the tested form may be a part): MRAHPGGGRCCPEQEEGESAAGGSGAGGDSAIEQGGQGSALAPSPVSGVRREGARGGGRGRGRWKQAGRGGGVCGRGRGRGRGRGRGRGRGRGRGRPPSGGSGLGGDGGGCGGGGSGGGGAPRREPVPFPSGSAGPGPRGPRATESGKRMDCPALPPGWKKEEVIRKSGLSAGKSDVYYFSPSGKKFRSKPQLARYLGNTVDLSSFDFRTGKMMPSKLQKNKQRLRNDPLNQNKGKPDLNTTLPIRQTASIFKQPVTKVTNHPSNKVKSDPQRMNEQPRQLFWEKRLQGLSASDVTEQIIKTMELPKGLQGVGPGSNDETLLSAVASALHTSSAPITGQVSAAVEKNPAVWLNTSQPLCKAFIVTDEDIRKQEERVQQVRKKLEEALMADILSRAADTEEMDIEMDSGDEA
LEDGF integ inh = blockers of LEDGF/p75-dependent integrase strand transfer – biochemical, TR-FRET, high throughput, primary screen; TR-FRET IN-LEDGF/p75 DNA integration, Eu/Cy5; inhibition, % at 3.7 µM; 370,000 compounds, 0.64% hits; AID 743269, 2014;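 active means inhibition above the screen-wide mean plus 3 SD, cut at about 13% in these data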;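 further: signal is the Cy5 over europium emission ratio at 671 and 618 nm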
CASP6 VEID inh = human caspase-6 inhibitors, primary screen, biochemical, VEID-R110 fluorescence, single point, set 2 | AID 686996, 2013 | purified caspase-6, Z-VEID-R110 cleavage fluorescence | inhibition, % at 12.5 µM | P55212 | 350,000 compounds, 0.53% hits;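 active means mean inhibition across replicates at least about 35%, with every replicate also reaching that limit, limit read from the data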
Target sequence (P55212 24-179 limits assumed): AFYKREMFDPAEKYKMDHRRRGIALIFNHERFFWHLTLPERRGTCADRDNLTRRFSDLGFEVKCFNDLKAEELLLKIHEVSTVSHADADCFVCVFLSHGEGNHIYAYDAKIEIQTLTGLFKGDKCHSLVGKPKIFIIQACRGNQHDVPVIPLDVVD
Target sequence (P55212 194-293 limits assumed): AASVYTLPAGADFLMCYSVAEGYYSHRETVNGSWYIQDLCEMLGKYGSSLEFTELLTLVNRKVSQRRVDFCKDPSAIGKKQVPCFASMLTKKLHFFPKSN
Large screens that a line does not name were inactive. Shown are actives, neighbours in structure and some others; about 1.4% of the full set was active somewhere.

N#Cc1c(SCC(=O)Nc2ccccc2C(F)(F)F)sc2c(O)cc(=O)[nH]c12	UHRF1 MBD2 ctr 31, CASP6 VEID inh 43
CC1=C(C(=O)N2CCOCC2)C(c2ccc(O)cc2)NC(=S)N1 (configuration not stated)	none (no result: CASP6 VEID inh)
O=C(NCCCN1CCCC1)c1ccc2c(c1)N(Cc1cccc(Cl)c1)C(=O)c1ccccc1S2(=O)=O	CASP6 VEID inh 65
COCC#Cc1ccc2c(c1)O[C@H](CN(C)Cc1ccccc1)[C@@H](C)CN([C@@H](C)CO)S2(=O)=O	none (no result: UHRF1 MBD2 ctr, MBD2 DNA inh, LEDGF integ inh)
Cc1cc(C)c(C(=O)C(C)OC(=O)C2=COCCO2)cc1C (configuration not stated)	CASP6 VEID inh 58
O=C(Cn1cnc2sc(-c3ccccc3)cc2c1=O)NCc1ccco1	UHRF1 MBD2 ctr 50 (no result: CASP6 VEID inh)
Cc1cc(Cl)cc(Cl)c1OCCCCN(C)C	UHRF1 MBD2 ctr 22
O=C(NC1CCCCC1)N[C@@H]1CC[C@H](CC(=O)N2CCOCC2)O[C@H]1CO	none (no result: UHRF1 MBD2 ctr, MBD2 DNA inh, LEDGF integ inh)
C[C@@H]1CCCCO[C@@H](CN(C)C(=O)C2CCCCC2)[C@@H](C)CN([C@@H](C)CO)C(=O)c2cc(NS(=O)(=O)c3cn(C)cn3)ccc2O1	none (no result: UHRF1 MBD2 ctr, MBD2 DNA inh, LEDGF integ inh)
CCCCc1cc(=O)oc2cc(OCC(=O)NCC3CCC(C(=O)O)CC3)ccc12 (configuration not stated)	none
O=C(O)c1cccc(NS(=O)(=O)c2ccc3nnn(O)c3c2)c1	none (no result: CASP6 VEID inh)
CCn1cc(CCC(=O)NCc2ccccc2OC)c2ccccc21	UHRF1 MBD2 ctr 21.8
CC(=O)c1cccc(OCc2cc(C(=O)NC3CCN(Cc4ccccc4)CC3)no2)c1	UHRF1 MBD2 ctr 21
O=S(=O)(NCc1cccnc1)c1ccc(Cl)cc1	CASP6 VEID inh 47
Cc1ccc(C(=O)C2CCN(CC(=O)N3CCOCC3)CC2)cc1	none (no result: CASP6 VEID inh)
NS(=O)(=O)c1ccc(NC(=O)/C=C/c2ccco2)cc1	CASP6 VEID inh 54
CCO[C@@H]1OC(C(=O)O)=C[C@H](c2ccc(C(F)(F)F)cc2)[C@H]1CCCO	UHRF1 MBD2 ctr 77
COc1cc(OC)c(NC(=S)NCc2ccccc2)cc1Cl	UHRF1 MBD2 ctr 65
COCCNC(=O)COC(=O)c1cccnc1SC	UHRF1 MBD2 ctr 27
CCCNC(=O)N1CC2(C1)[C@H](c1ccccc1)[C@H](CO)N2C(=O)c1cccnc1	none (no result: UHRF1 MBD2 ctr, MBD2 DNA inh, LEDGF integ inh)
Cc1ccc(C(=O)NCC(=O)N(C)CC(=O)Nc2c(Cl)cccc2Cl)s1	UHRF1 MBD2 ctr 23
COc1ccccc1OCC(=O)NC1CCCc2ccccc21 (configuration not stated)	none
O=C(/C=C/c1ccco1)c1cccc([N+](=O)[O-])c1	none
Cc1ccc(C)c(N2N=C(C(=O)OCc3nnc(-c4cccs4)o3)CCC2=O)c1	none
NNC(=O)c1oc2nc(-c3ccc(Cl)cc3)cc(-c3ccccc3)c2c1N	none
C#CC[N+]1(CC#Cc2ccccc2)CCCCC1	UHRF1 MBD2 ctr 38.2
O=C(O)c1ccc(-c2ccc(/C=C3\NC(=O)N(Cc4ccc(Cl)cc4)C3=O)o2)cc1Cl	UHRF1 MBD2 ctr 77, MBD2 DNA inh 22, LEDGF integ inh 29, CASP6 VEID inh 65
O=C(c1ccncc1)N1CCCCN2[C@H](CO)[C@@H](c3ccc(C#Cc4ccccn4)cc3)[C@@H]2C1	none (no result: UHRF1 MBD2 ctr, MBD2 DNA inh, LEDGF integ inh)
CCOC(=O)N1CCN(C2=C(NS(=O)(=O)c3ccc(C)cc3)C(=O)c3ccccc3C2=O)CC1	LEDGF integ inh 15 (no result: CASP6 VEID inh)
Cc1cccc(Nc2ccc([N+](=O)[O-])cc2C(=O)O)c1	UHRF1 MBD2 ctr 23
O=C(CSc1nnnn1C1CCCC1)N1CCCc2ccccc21	UHRF1 MBD2 ctr 29 (no result: CASP6 VEID inh)
CCCCCCN=C1CC(C)(C)CC(=O)/C1=C(/O)CCC	UHRF1 MBD2 ctr 23
CCCC(=O)Nc1ccc2c(c1)C(=O)N(C)[C@H]1CC[C@H](CC(=O)Nc3ccccc3)O[C@H]1CO2	none (no result: UHRF1 MBD2 ctr, MBD2 DNA inh, LEDGF integ inh)
Cc1cccc(CSC2=NCCN2C(=O)c2ccc(S(=O)(=O)N(C)C)cc2)c1	none
CC1Cc2ccccc2N1C(=O)COC(=O)c1ccc([N+](=O)[O-])o1 (configuration not stated)	CASP6 VEID inh 47
Cc1ccc2nc(-c3cccc(Br)c3)c(CC3CCCCC3)n2c1	UHRF1 MBD2 ctr 21
CO[C@@H]1CN(C)C(=O)c2ccc(NS(C)(=O)=O)cc2OC[C@H](C)N(C(=O)C2CCC2)C[C@H]1C	none (no result: UHRF1 MBD2 ctr, MBD2 DNA inh, LEDGF integ inh)
CCOC(=O)C1(CC/C(C)=N\NC(N)=O)CC(C)OC1=O (configuration not stated)	UHRF1 MBD2 ctr 20.9 (no result: CASP6 VEID inh)
COC(=O)c1ccc2nc(C3CCCCC3)c(Cc3ccc(OC)cc3C)n2c1	UHRF1 MBD2 ctr 21.0
C[C@@H]1CN([C@@H](C)CO)C(=O)c2cccc(NC(=O)c3ccc(-c4nccs4)cc3)c2O[C@@H]1CN(C)Cc1ccc2c(c1)OCO2	none (no result: UHRF1 MBD2 ctr, MBD2 DNA inh, LEDGF integ inh)
CC1CCc2c(sc(NC(=O)/C=C/c3cccs3)c2C(=O)O)C1 (configuration not stated)	LEDGF integ inh 31
COc1ccc(C#Cc2ccc3c(c2)[C@]2(C(=O)N3)[C@H](C(=O)N3CCN(c4ncccn4)CC3)[C@H]3C(=O)O[C@H](c4ccccc4)[C@H](c4ccccc4)N3[C@@H]2c2ccc(O)cc2)cc1	none (no result: UHRF1 MBD2 ctr, MBD2 DNA inh, LEDGF integ inh)
C[C@H]1CN([C@@H](C)CO)C(=O)Cc2cc(N(C)C)ccc2O[C@H]1CN(C)S(C)(=O)=O	none (no result: UHRF1 MBD2 ctr, MBD2 DNA inh, LEDGF integ inh)
COc1ccccc1CNC(=O)C[C@@H]1CC[C@@H]2[C@@H](COc3ccc(NS(=O)(=O)c4ccc(C)cc4)cc3C(=O)N2C)O1	none (no result: UHRF1 MBD2 ctr, MBD2 DNA inh, LEDGF integ inh)
CCCCNC(=O)C1c2ccccc2OCC(=O)N1C1CC1 (configuration not stated)	UHRF1 MBD2 ctr 21
COC(=O)c1ccc2nc(C3CCCCC3)c(Cc3ccc(C)cc3)n2c1	UHRF1 MBD2 ctr 22.8
O=C(O)c1cccc(N2C(=O)c3cc([N+](=O)[O-])cc4cc([N+](=O)[O-])cc(c34)C2=O)c1	CASP6 VEID inh 45
CS(=O)(=O)N1N=C(c2ccco2)CC1c1ccco1 (configuration not stated)	CASP6 VEID inh 62
C/C(N)=C(/C#N)C(=O)CN1C(=O)NC(Cc2c[nH]c3ccccc23)C1=O (configuration not stated)	CASP6 VEID inh 48
CC(=O)Nc1ccc(-c2ccnc3c2CC(C(=O)Nc2cccc(C(F)(F)F)c2)O3)cc1 (configuration not stated)	none
Cc1ccc(S(=O)(=O)Nc2ccc3c(c2)CC(=O)N([C@@H](C)CO)C[C@H](C)[C@@H](CN(C)Cc2ccc(Cl)c(Cl)c2)O3)cc1	none (no result: UHRF1 MBD2 ctr, MBD2 DNA inh, LEDGF integ inh)
COCCNC(=O)C[C@H]1CC[C@H]2[C@@H](COc3ccc(NC(=O)c4cc(C)on4)cc3C(=O)N2C)O1	none (no result: UHRF1 MBD2 ctr, MBD2 DNA inh, LEDGF integ inh)
CCCCNc1nc(Cl)nc(Nc2ccc(C)cc2)n1	UHRF1 MBD2 ctr 21
Clc1ccc2c(SCC3CO3)c3ccccc3nc2c1 (configuration not stated)	UHRF1 MBD2 ctr 72
O=C(Nc1ccc(F)cc1)N[C@H]1CC[C@@H](CCNC(=O)c2ccccc2F)O[C@H]1CO	none (no result: UHRF1 MBD2 ctr, MBD2 DNA inh, LEDGF integ inh)
Cc1ccc(CN2C(=O)CCSc3ccc(Cl)cc32)cc1	none (no result: CASP6 VEID inh)
CCCC#Cc1cnc2c(c1)C(=O)N([C@@H](C)CO)C[C@H](C)[C@H](CN(C)Cc1ccc3c(c1)OCO3)O2	none (no result: UHRF1 MBD2 ctr, MBD2 DNA inh, LEDGF integ inh)
CCCc1cn(CC[C@H]2CC[C@@H](NC(=O)Cc3cccnc3)[C@H](CO)O2)nn1	none (no result: UHRF1 MBD2 ctr, MBD2 DNA inh, LEDGF integ inh)
C/C=C/c1ccc([C@H]2[C@H](C#N)N(c3nc(-c4ccccc4)cs3)[C@H]2CO)cc1	none (no result: UHRF1 MBD2 ctr, MBD2 DNA inh, LEDGF integ inh)
CCCNc1nc(Cl)nc(Nc2ccc(Cl)cc2)n1	none
